A short description of assay [1]: ATG_RORE_CIS: Attagene CIS-FACTORIAL HepG2 Assay for human RAR-related Orphan Receptor Element (RORE) (AID 2282959). Particulars: HepG2 Attagene cis-factorial RORE reporter, mRNA; actives raise or lower the signal. The gist of the method:
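Transfect HepG2 with MRTUs; treat 24 h; extract RNA; RT with oligo(dT); PCR with reporter-specific primers; 6-FAM primer extension; HpaI digest 2 h at 37 C; capillary electrophoresis. Fit vs DMSO, bidirectional.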

A short description of assay [2]: ATG_Sox_CIS: Attagene CIS-FACTORIAL HepG2 Assay for human SRY-box transcription factor (SOX) (AID 2282960). Particulars: HepG2 Attagene cis-factorial SOX reporter, mRNA; actives raise or lower the signal. The essentials:
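Fluorescence-labelled cDNA fragments from reporter transcripts, sized by CE, give the signal. Cells: HepG2, transiently transfected with cis-regulated reporter units. Exposure 24 h; DMSO negative control; bidirectional curve fitting.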

Assay [3] addresses Transcription factor Sp1 (Homo sapiens) (UniProt P08047). The assay can be described thus: ATG_Sp1_CIS: Attagene CIS-FACTORIAL HepG2 Assay for human Specificity Protein 1 (Sp1) (AID 2282961). Particulars: HepG2 Sp1 cis-reporter transcription, actives raise or lower the signal. The gist of the method:
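Chemicals are dosed onto HepG2 cells transfected with multiple cis-promoter reporter constructs, and after 24 h reporter RNA is reverse-transcribed, PCR-amplified and resolved by capillary electrophoresis for fluorescence quantitation; activity is scored up or down against DMSO.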

A short description of assay [4]: ATG_SREBP_CIS: Attagene CIS-FACTORIAL HepG2 Assay for human Sterol Regulatory Element Binding (SREBP) (AID 2282962). Particulars: HepG2 Attagene cis-factorial SREBP reporter, mRNA; actives raise or lower the signal. The gist of the method:
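Endogenous SREBP activity read as cis-element-driven reporter transcript in transiently transfected HepG2, 24 h post-dosing; quantified via RT-PCR plus capillary electrophoresis of fluorescent fragments. Gain or loss of signal fitted relative to DMSO baseline.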

For assay [5], the target named is Signal transducer and activator of transcription 3 (Homo sapiens) (UniProt P40763). The experiment in a line: ATG_STAT3_CIS: Attagene CIS-FACTORIAL HepG2 Assay for human Signal Transducer and Activator of Transcription 3 (STAT3) (AID 2282963). Particulars: HepG2, Attagene cis-factorial STAT3 reporter transcription; actives raise or lower the signal. The essentials: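 Readout: fluorescent reporter mRNA fragments resolved by capillary electrophoresis. Setup: HepG2 transfected with MRTUs reporting endogenous transcription-factor activity, dosed 24 h. Gain or loss of signal fitted bidirectionally against DMSO control.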
Chain of Signal transducer and activator of transcription 3 (Homo sapiens) (P40763 whole entry, looked up, the tested form may be a part): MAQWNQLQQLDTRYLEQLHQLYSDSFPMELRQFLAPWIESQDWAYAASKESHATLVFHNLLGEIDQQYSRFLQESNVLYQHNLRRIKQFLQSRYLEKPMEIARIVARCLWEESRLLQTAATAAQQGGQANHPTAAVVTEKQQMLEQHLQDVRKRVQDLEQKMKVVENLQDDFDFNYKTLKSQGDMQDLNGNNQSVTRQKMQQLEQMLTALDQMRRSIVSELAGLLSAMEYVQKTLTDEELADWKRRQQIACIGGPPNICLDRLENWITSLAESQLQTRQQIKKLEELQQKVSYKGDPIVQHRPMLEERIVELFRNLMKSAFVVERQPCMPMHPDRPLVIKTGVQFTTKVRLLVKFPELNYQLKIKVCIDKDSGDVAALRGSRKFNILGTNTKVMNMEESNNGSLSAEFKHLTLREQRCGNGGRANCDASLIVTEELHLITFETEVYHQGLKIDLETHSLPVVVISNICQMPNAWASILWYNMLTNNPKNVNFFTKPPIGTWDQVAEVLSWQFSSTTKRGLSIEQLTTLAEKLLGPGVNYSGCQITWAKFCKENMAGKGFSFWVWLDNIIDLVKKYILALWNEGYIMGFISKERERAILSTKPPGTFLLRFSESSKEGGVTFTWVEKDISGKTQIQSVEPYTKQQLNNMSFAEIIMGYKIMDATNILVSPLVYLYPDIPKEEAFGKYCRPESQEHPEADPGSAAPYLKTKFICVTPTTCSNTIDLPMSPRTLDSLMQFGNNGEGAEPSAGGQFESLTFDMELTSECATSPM

A short description of assay [6]: ATG_TA_CIS: Attagene CIS-FACTORIAL HepG2 Assay for human TA Basal Promoter (AID 2282964). Particulars: HepG2 Attagene CIS-factorial TA basal promoter reporter; actives raise or lower the signal. The gist of the method: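 Steps: transfect HepG2 with MRTUs; dose 24 h; isolate RNA, DNase-treat, reverse-transcribe; PCR and FAM-label reporter cDNA; digest with HpaI 2h at 37 C; run capillary electrophoresis. Activity fitted both directions against DMSO.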

Assay [7] is described as follows: ATG_TCF_b_cat_CIS: Attagene CIS-FACTORIAL HepG2 Assay for human T-Cell-Factor with beta-catenin (TCF/b-cat) (AID 2282965). Particulars: HepG2 TCF/beta-catenin cis-reporter transcription, actives raise or lower the signal. The gist of the method: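 Cells of the HepG2 line carry transiently transfected reporter units whose promoters respond to endogenous factors. Twenty-four hours post-dosing, reporter mRNA induction is measured by fluorescent RT-PCR and capillary electrophoresis, with DMSO as baseline.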

Assay [8] in a line: ATG_TAL_CIS: Attagene CIS-FACTORIAL HepG2 Assay for human TAL Basal Promoter (AID 2282966).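 Also: background control endpoint measuring basal TAL promoter reporter mRNA not a specific factor.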 Particulars: HepG2 Attagene cis-factorial TAL promoter reporter; actives raise or lower the signal. The gist of the method: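 Human hepatoma HepG2 cells, transfected with promoter-regulated reporter units, were treated 24 h. Reporter transcript levels, measured through RT-PCR and capillary electrophoresis, were fitted for gain or loss relative to DMSO.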

The nature of assay [9]: ATG_TGFb_CIS: Attagene CIS-FACTORIAL HepG2 Assay for human Transforming Growth Factor (TGF) (AID 2282967). Particulars: HepG2 Attagene CIS TGFb reporter, mRNA transcription; actives raise or lower the signal. The essentials: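 Cells were dosed for 24 hours, after which total RNA was reverse-transcribed and reporter sequences amplified, labeled and sized by capillary electrophoresis. Activity was fitted in both directions against DMSO.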

A short description of assay [10]: ATG_VDRE_CIS: Attagene CIS-FACTORIAL HepG2 Assay for human Vitamin D Receptor Element (VDRE) (AID 2282968). Particulars: HepG2 VDRE cis-reporter transcription, actives raise or lower the signal. The essentials:
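Transient MRTU transfection of HepG2, 24 h compound exposure. Readout: reporter transcripts via RT-PCR and capillary electrophoresis, fluorescence. Bidirectional fit vs DMSO.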

Assay [11] concerns the target Glucocorticoid receptor (Homo sapiens) (UniProt P04150). The experiment in a line: ATG_GR_TRANS: Attagene TRANS-FACTORIAL HepG2 Assay for human Glucocorticoid Receptor (GR) (AID 2282978; active = hit-call score of the fitted dose curve at least 0.9, where 1 is the maximum;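 also: activators score as hits since higher reporter transcript over DMSO is fitted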). Particulars: HepG2 Attagene TRANS GR reporter, mRNA transcription. The essentials:
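Transiently transfected HepG2 cells express chimeric NR-GAL4 proteins acting on GAL4-UAS reporter units. Compounds are applied for 24 h. mRNA induction over DMSO is measured by capillary electrophoresis.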

The target of assay [12] is Bile acid receptor (Homo sapiens) (UniProt Q96RI1). The experiment in a line: ATG_FXR_TRANS: Attagene TRANS-FACTORIAL HepG2 Assay for Farnesoid X Receptor (FXR) (AID 2282979; active = hit-call score of the fitted dose curve at least 0.9, where 1 is the maximum;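 also: hits raise reporter mRNA above DMSO so AC50 marks FXR activation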). Particulars: HepG2 Attagene TRANS FXR-GAL4 reporter transcription. The essentials: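 After 24 h chemical treatment of transfected HepG2 cells, GAL4-UAS reporter transcripts driven by an exogenous FXR-GAL4 fusion were measured by RT-PCR and capillary electrophoresis. Increases over DMSO were fitted.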
Chain of Bile acid receptor (Homo sapiens) (Q96RI1 whole entry, looked up, the tested form may be a part): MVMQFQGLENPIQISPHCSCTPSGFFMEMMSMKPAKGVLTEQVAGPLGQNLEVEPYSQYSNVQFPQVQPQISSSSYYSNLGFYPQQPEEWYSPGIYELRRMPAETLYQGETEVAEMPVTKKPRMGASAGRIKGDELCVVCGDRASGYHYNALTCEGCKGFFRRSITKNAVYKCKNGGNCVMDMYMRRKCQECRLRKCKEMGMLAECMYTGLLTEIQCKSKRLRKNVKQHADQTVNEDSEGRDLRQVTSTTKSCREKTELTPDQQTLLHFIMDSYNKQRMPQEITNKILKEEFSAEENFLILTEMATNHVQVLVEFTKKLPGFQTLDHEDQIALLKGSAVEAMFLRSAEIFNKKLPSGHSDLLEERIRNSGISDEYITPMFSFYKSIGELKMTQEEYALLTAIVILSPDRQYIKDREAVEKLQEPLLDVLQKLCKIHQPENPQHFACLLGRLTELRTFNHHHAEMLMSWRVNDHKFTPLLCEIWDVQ

Assay [13] deals with Nuclear receptor subfamily 1 group I member 3 (Homo sapiens) (UniProt Q14994). The assay can be described thus: ATG_CAR_TRANS: Attagene TRANS-FACTORIAL HepG2 Assay for human Constitutive Androstane Receptor (CAR) (AID 2282969; active = hit-call score of the fitted dose curve at least 0.9, where 1 is the maximum;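 also: activators raise reporter mRNA above DMSO so AC50 marks induction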). Particulars: HepG2 Attagene TRANS-FACTORIAL CAR reporter. The essentials: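 Transiently transfected HepG2, multiplex TRANS reporters (CAR-Gal4 chimera driving GAL4-UAS reporter). 24 h dosing. Readout: reporter transcript by RT-PCR + capillary electrophoresis, fluorescence intensity; positive direction vs DMSO.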
Chain of Nuclear receptor subfamily 1 group I member 3 (Homo sapiens) (Q14994 whole entry, looked up, the tested form may be a part): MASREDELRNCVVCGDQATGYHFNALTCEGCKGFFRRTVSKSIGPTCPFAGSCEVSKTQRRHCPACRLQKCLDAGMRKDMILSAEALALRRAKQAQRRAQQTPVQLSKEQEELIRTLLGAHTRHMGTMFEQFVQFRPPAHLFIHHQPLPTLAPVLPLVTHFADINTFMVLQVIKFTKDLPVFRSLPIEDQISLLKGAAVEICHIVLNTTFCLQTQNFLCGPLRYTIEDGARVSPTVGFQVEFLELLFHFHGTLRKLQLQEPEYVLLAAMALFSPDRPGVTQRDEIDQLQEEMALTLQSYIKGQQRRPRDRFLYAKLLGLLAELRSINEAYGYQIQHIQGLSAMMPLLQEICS

In assay [14] the target is Estrogen receptor (Homo sapiens) (UniProt P03372). The experiment in a line: ATG_ERa_TRANS: Attagene TRANS-FACTORIAL HepG2 Assay for human Estrogen Receptor alpha (ERa) (AID 2282970; active = hit-call score of the fitted dose curve at least 0.9, where 1 is the maximum). Particulars: HepG2 Attagene TRANS ERa GAL4 reporter, mRNA. The gist of the method: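 Signal derives from fluorescence of labelled reporter PCR fragments separated by capillary electrophoresis. HepG2 cells transiently carrying multiple GAL4-UAS reporter units were treated 24 hours, and induction above DMSO baseline was fitted as activity.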
Chain of Estrogen receptor (Homo sapiens) (P03372 whole entry, looked up, the tested form may be a part): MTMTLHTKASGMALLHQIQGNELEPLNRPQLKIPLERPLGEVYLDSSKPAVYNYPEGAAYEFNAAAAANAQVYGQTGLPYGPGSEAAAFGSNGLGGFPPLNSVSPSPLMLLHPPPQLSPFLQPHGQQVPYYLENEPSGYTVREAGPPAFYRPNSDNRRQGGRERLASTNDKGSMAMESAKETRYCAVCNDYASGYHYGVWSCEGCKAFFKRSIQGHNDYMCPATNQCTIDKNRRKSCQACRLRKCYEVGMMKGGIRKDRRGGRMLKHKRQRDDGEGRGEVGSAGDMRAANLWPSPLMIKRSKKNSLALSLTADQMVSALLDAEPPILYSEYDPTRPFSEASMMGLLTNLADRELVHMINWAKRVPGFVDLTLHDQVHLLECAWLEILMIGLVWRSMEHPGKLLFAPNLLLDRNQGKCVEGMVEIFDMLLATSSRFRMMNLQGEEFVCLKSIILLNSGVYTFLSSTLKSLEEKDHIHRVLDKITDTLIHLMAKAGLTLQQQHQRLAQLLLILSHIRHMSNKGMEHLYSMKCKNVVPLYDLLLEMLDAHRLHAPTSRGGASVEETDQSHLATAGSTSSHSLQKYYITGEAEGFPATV

For assay [15], the target named is X-box-binding protein 1 (Homo sapiens) (UniProt P17861). The assay can be described thus: ATG_Xbp1_CIS: Attagene CIS-FACTORIAL HepG2 Assay for human X-box Binding Protein 1 (XBP1) (AID 2282972). Particulars: HepG2 XBP1 cis-element reporter, Attagene multiplex; actives raise or lower the signal. The gist of the method:
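Reporter transcripts were quantified by RT-PCR with fluorescent primer extension and capillary electrophoresis after 24 h chemical exposure. Cells: transiently transfected HepG2 carrying cis-regulated reporter constructs; data fitted bidirectionally relative to DMSO.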

A short description of assay [16]: ATG_M_19_TRANS: Attagene TRANS-FACTORIAL HepG2 Assay for M19 Transcription Factor (Internal Marker) (AID 2282974; active = hit-call score of the fitted dose curve at least 0.9, where 1 is the maximum). Particulars: HepG2 Attagene TRANS-FACTORIAL M19 internal marker reporter. The gist of the method:
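Multiplexed TRANS format: HepG2 liver cells bearing transient GAL4-UAS reporter units, chemical treatment 24 h, reporter transcripts quantified by RT-PCR plus capillary electrophoresis. DMSO defines baseline.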

Assay [17] addresses Steroid hormone receptor ERR1 (Homo sapiens) (UniProt P11474). The assay can be described thus: ATG_ERRa_TRANS: Attagene TRANS-FACTORIAL HepG2 Assay for human Estrogen-Related Receptor alpha (ERRa) (AID 2282971; active = hit-call score of the fitted dose curve at least 0.9, where 1 is the maximum). Particulars: HepG2 Attagene TRANS reporter, ERRa transactivation. The gist of the method:
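Signal gain relative to DMSO for an ERRa-Gal4 chimeric receptor, read as reporter mRNA by RT-PCR/capillary electrophoresis. Human HepG2 liver cells, transient multiplex reporter transfection, 24 h chemical exposure.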

Assay [18] can be described thus: ATG_PPRE_CIS: Attagene CIS-FACTORIAL HepG2 Assay for human Peroxisome Proliferator-activated Response Element (PPRE) (AID 2282958). Particulars: HepG2 PPRE cis-element reporter, Attagene transcription factor profiling; actives raise or lower the signal. The gist of the method:
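DMSO served as negative control and baseline for bidirectional curve fitting. Signal came from PPRE-regulated reporter mRNA in HepG2 cells, measured 24 h post-dosing by RT-PCR, 6-FAM primer extension and capillary electrophoresis.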

Assay [19] is described as follows: ATG_GAL4_TRANS: Attagene TRANS-FACTORIAL HepG2 Assay for GAL4 (Internal Marker) (AID 2282976; active = hit-call score of the fitted dose curve at least 0.9, where 1 is the maximum). Particulars: HepG2 Attagene TRANS GAL4 internal marker reporter. The gist of the method: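 Liver HepG2 line bearing multiplexed GAL4-UAS reporter constructs; 24 h chemical treatment. Transcripts were quantified as fluorescent fragments on capillary electrophoresis after RT-PCR and HpaI cut, with activity fitted upward from DMSO.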

Results filed as inconclusive are left out. Activity calls are given as the source filed them. The calls were made as follows, unless noted: active = hit-call score of the fitted dose curve at least 0.9, where 1 is the maximum; inactive = score below 0.9.

The values that follow come from PubChem BioAssay (EPA / NIEHS).

Chain of Transcription factor Sp1 (Homo sapiens) (P08047 whole entry, looked up): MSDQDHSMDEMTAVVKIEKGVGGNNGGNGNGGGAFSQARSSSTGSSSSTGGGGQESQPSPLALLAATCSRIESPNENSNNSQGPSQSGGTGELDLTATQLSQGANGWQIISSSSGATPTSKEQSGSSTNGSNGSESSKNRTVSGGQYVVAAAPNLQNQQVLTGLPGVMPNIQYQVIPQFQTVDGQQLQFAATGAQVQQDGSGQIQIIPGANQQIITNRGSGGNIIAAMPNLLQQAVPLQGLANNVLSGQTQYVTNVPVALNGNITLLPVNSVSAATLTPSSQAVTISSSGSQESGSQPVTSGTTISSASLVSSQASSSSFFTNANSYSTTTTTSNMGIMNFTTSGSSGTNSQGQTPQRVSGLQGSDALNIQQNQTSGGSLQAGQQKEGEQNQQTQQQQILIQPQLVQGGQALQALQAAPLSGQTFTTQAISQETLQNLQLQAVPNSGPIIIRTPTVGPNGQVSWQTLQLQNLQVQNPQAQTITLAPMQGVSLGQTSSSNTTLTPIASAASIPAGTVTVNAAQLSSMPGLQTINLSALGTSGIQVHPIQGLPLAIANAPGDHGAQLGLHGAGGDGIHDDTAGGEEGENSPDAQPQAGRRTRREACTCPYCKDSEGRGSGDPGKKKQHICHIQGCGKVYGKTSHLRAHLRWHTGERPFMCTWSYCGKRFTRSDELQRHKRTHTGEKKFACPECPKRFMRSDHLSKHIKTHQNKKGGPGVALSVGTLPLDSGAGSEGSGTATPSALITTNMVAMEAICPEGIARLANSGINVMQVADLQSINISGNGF
Chain of X-box-binding protein 1 (Homo sapiens) (P17861 whole entry, looked up): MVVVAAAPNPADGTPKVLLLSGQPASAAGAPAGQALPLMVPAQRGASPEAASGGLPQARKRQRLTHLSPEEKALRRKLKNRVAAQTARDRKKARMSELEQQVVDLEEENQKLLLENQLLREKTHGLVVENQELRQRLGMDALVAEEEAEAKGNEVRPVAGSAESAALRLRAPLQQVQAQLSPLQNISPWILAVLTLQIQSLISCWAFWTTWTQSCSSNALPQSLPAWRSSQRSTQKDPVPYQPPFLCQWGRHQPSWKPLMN
Chain of Glucocorticoid receptor (Homo sapiens) (P04150 whole entry, looked up, the tested form may be a part): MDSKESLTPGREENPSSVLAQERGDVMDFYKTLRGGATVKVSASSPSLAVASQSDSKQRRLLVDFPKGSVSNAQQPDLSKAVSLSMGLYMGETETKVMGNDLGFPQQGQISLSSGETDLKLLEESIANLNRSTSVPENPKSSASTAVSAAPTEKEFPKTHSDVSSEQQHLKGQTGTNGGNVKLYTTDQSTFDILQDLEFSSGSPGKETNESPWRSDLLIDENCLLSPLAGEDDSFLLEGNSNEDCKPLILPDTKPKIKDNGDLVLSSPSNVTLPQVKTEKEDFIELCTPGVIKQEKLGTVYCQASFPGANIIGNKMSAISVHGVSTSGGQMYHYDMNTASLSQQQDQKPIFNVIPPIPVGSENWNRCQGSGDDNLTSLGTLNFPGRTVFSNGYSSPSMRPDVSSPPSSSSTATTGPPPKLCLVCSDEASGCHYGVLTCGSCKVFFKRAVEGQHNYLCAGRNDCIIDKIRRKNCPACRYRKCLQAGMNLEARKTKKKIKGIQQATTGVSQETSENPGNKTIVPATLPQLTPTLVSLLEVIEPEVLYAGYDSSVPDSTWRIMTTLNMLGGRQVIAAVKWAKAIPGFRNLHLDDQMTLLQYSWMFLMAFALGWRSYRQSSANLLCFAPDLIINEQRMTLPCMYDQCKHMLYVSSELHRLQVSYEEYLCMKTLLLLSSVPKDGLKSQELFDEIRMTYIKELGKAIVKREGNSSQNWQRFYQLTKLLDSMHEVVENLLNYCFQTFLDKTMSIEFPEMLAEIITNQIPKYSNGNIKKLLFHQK
Chain of Steroid hormone receptor ERR1 (Homo sapiens) (P11474 whole entry, looked up, the tested form may be a part): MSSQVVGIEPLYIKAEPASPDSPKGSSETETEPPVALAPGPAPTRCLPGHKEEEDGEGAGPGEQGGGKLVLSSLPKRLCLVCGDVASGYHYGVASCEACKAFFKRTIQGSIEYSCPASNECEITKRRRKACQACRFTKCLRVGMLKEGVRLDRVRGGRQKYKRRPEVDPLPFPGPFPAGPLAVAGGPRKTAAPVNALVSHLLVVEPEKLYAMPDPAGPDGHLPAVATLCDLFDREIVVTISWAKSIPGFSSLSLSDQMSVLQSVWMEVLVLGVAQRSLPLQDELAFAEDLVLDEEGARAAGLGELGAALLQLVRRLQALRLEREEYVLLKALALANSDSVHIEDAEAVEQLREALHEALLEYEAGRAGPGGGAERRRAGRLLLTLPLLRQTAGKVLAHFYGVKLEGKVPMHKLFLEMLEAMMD

For the molecule `COC(=O)CCCC(=O)OC`, the call in [1], in assay [2], in assay [3], in assay [4], in [5] and in [6] was inactive. The molecule was called inactive in assay [7], in [8], in [9], in [10], in assay [11] and in [12].

What is called AC50 is the midpoint of the concentration-response curve, whichever way the signal moves. As for `COc1ccc(OC(F)(F)F)cc1CN[C@H]1CCCN[C@H]1c1ccccc1`, the molecule was called inactive in [1], in assay [2], in [3], in assay [5], in [6] and in [7]. For the same molecule, the molecule was classed as inactive in assay [8], in [9], in assay [13], in assay [14], in assay [15] and in assay [16]. The concentration at half-maximal activity (AC50) in assay [4] was 19.4 µM (active); in assay [10], 4.99 µM (active).

`CCCCC(CC)COC(=O)CCCCCCCC(=O)OCC(CC)CCCC` (stereo not drawn): the call in assay [2], in assay [3], in assay [4], in assay [5], in assay [6] and in assay [7] was inactive. For the same molecule, the call in assay [8], in assay [9], in assay [13], in [17], in assay [15] and in assay [11] was inactive. The molecule was called inactive in assay [12].

As to `CCCCCCCCCCCCCCOS(=O)(=O)O`, the molecule was called inactive in assay [18], in assay [2], in [3], in assay [5], in assay [6] and in assay [7]. The molecule was called inactive in [8], in assay [10], in [15] and in assay [11]. Also, the AC50 in assay [9] was 15.1 µM (active).

Regarding `Cc1occc(=O)c1O`, the molecule was called inactive in [1], in [2], in assay [3], in assay [5], in [6] and in assay [7]. For the same molecule, the call in assay [8], in assay [9], in assay [10], in assay [15], in assay [16] and in [19] was inactive.

As to `O=C1OC(c2ccc(O)cc2)(c2ccc(O)cc2)c2ccccc21`, the AC50 in [1] is 26.7 µM (active); in assay [3], 41.2 µM (active); in assay [4], 27.6 µM (active); in assay [6] it was 27.7 µM (active); in assay [7], 27.5 µM (active); in [8] it was 46.8 µM (active). The AC50 in assay [10] is 6.27 µM (active). Besides, the molecule was classed as inactive in assay [2], in [5], in assay [9] and in assay [16].
